Records with an inconclusive call do not appear. Some structures have more than one record in an assay (separate samples or runs), and their calls can disagree. Activity calls are given as the source filed them. How the source made its calls: active means hit-call score of the fitted dose curve at least 0.9, where 1 is the maximum; inconclusive means response in the unintended direction; inactive means score below 0.9.

Chain of zebrafish Estrogen Receptor (ER1), esr1 (gene 259252) (P57717 whole entry, looked up): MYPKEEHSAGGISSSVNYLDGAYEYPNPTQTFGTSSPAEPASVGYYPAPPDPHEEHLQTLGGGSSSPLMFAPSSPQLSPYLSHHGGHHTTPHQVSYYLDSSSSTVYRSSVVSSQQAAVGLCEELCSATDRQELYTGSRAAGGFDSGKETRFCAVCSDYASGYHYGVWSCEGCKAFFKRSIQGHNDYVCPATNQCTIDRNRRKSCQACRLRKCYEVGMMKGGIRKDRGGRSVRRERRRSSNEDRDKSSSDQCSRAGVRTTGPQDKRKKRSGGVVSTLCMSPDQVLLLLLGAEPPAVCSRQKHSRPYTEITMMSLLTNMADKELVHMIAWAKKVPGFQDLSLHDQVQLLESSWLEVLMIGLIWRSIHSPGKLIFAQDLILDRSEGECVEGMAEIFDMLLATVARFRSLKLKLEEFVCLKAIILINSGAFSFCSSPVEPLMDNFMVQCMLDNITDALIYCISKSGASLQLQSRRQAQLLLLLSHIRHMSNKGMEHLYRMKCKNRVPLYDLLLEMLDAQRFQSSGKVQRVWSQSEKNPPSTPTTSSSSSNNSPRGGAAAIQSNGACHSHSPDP

The experiment concerns the target zebrafish Estrogen Receptor (ER1), esr1 (gene 259252) (UniProt P57717). Nature of the experiment: ATG_zfER1_XSP2: Attagene TRANS-FACTORIAL Multi-Species (XSP2) HepG2 Assay for zebrafish Estrogen Receptor (ER1) (AID 2283816). The procedure: ATG_XSP2_multi-species_TRANS is a cell-based, multiplexed assay created by modifying the existing Attagene TRANS-FACTORIAL system to include a panel of nuclear receptors from some or all the following species: human (Homo sapiens), mouse (Mus musculus), frog (Xenopus laevis), zebrafish (Danio rerio), chicken (Gallus gallus), and turtle (Chrysemys picta). The ECOTOX-FACTORIAL format uses HepG2, a human liver cell line, with measurements taken at 24 hours after chemical dosing in a 24-well plate. Xsp2 included 3 nM 6-alpha-fluorotestosterone and 1.5 nM norgestrel to stimulate the androgen receptor.ATG_zfER1_XSP2 is one of 29 assay components measured or calculated from the ATG_XSP2_multi-species_TRANS assay. It is designed to make measurements of mRNA induction, a form of inducible reporter, as detected with fluorescence intensity signals by Reverse transcription polymerase chain reaction (RT-PCR) and Capillary electrophoresis technology.The assay endpoint ATG_zfER1_XSP2 was analyzed in the positive analysis fitting direction relative to DMSO as the negative control and baseline of activity. Using a type of inducible reporter, measures of mRNA for gain-of-signal activity can be used to understand the reporter gene at the transcription factor-level as they relate to the gene ER. Furthermore, this assay endpoint can be referred to as a primary readout, because this assay has produced multiple assay endpoints where this one serves a reporter gene function. To generalize the intended target to other relatable targets, this assay endpoint is annotated to the nuclear receptor intended target family, where the subfamily is steroidal.
Human liver HepG2 cells are transiently transfected with multiple reporter transcription units (MRTUs) in 6-well plates using FuGene 6 reagent (Roche; 3 ml FuGene/1 mg DNA). The MRTU constructs are regulated by a cis-regulating element (promoter). […] A major difference between the CIS and TRANS system is that in CIS activities of endogenous TFs are measured, whereas the TRANS assay evaluates changes in activities of exogenous, chimeric NR-Gal4 proteins. […] At the end of 24 hour incubation, total RNA was isolated using TriZol reagent (Invitrogen). The isolated RNA is then reverse-transcribed using oligo(dT) primer and Mo-MLV reverse transcriptase (Invitrogen) with DNAse I (Ambion) treatment for 30 min. The one-tenth of the produced cDNA was amplified by PCR using Taq DNA polymerase (Invitrogen) and two reporter sequence-specific primers. The PCR products were fluorescently labeled by primer extension with 6-arboxyfluorescein (6-FAM) 5'-labeled reporter sequence-specific primer (2 min at 95 C, 20 s at 68 C and 10 min at 72 C) and these products were digested with 5U of HpaI (New England Biolabs) for 2h at 37 C. The fragments were purified using Qiaquick PCR columns (Qiagen), analyzed on an ABI 3130xL genetic analyzer (Applied Biosystems) with peak positions identified by using a set of X-rhodamine (ROX)-labeled MapMarker1000 molecular weight standards (BioVentures). The raw capillary electrophoresis data was processed using Attagraph software (Attagene).
For `CCC(=O)Nc1ccc(Cl)c(Cl)c1`, the call was inactive. The same measure, in the same setting: the result for `C#CCC1=C(C)C(OC(=O)C2C(C=C(C)C)C2(C)C)CC1=O` (stereo not given) reads “inactive”. On to `COc1ccc(C(=CC(=O)N2CCOCC2)c2ccc(Cl)cc2)cc1OC`, for which the AC50 (usually the concentration giving half of the maximal activity seen) was 58.2 µM (active) and the compound was called inactive.

On to `CCc1cccc(C)c1N(C(=O)CCl)C(C)COC` (stereo not given), for which the call was inactive. As to `CCC(CC)Nc1c([N+](=O)[O-])cc(C)c(C)c1[N+](=O)[O-]`, the call was inactive and the AC50 was 7.37 µM (active).

As for `CCCOCC(=Nc1ccc(Cl)cc1C(F)(F)F)n1ccnc1`, the outcome was inactive. The same measure, in the same setting: the result for `Nc1c(Cl)cc([N+](=O)[O-])cc1Cl` reads “inactive”; that for `CCOP(=O)(NC(C)C)Oc1ccc(SC)c(C)c1` (stereo not given), “inactive”.

The values are drawn from PubChem BioAssay (EPA / NIEHS).
